Here are results for 14 compounds from the supplement of paper PMC6522484.

The structures appear in SMILES notation. ± gives the standard deviation of the averaged measurements.

The subject of assay [1] is DLD1. Briefly: cell viability (CellTiter-Glo) relative to plate median (fraction of plate median); higher = more viable cells. The note with it: 5 µM; treatment time 24 h; reporter: 7TFP. The essentials: (§1)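 Colorectal cancer cell lines stably transduced with lentiviral TCF/Wnt firefly luciferase reporters (7TFP or TCF4/Wnt) were seeded in 384-well plates. 24 h later they received library compounds at a final 5 µM for 24 h. Parallel plates were read for firefly luciferase or CellTiterGlo luminescence on a Tecan F500 reader. Each well's signal was normalised to the plate median (webcellHTS2, additive, no log transformation), and the mean of two independent replicates is reported.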
On the technique in general: In ATP-based viability assays light output follows the ATP content of the culture.

The subject of assay [2] is HCT116. Described as above. The note with it: 5 µM; treatment time 24 h; reporter: TCF4/Wnt. The procedure, abridged:
as §1

Assay [3] concerns SW480. The assay is described as above. The note with it: 5 µM; treatment time 24 h; reporter: 7TFP. The essentials: as §1
The subject of assay [4] is DLD1. In words: TCF/Wnt firefly luciferase reporter signal relative to plate median (fraction of plate median); higher = higher Wnt reporter signal. The note with it: 5 µM; treatment time 24 h; reporter: 7TFP. The procedure, abridged:
as §1
In general terms: In a reporter assay the amount or activity of a reporter protein is the signal.

Assay [5] concerns SW480. The assay is described as above. The note with it: 5 µM; treatment time 24 h; reporter: 7TFP. The procedure, abridged:
as §1

Assay [6] concerns DLD1. In words: cell viability (CellTiter-Glo) relative to plate median (fraction of plate median); higher = more viable cells. The note with it: 10 µM, treatment time 24 h. The essentials:
(§2)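 Colorectal cancer cell lines stably transduced with lentiviral TCF/Wnt firefly luciferase reporters (7TFP or TCF4/Wnt) were seeded in 384-well plates. 24 h later they received kinase inhibitor library compounds at a final 10 µM for 24 h. Parallel plates were read for firefly luciferase or CellTiterGlo luminescence on a Tecan F500 reader. Each well's signal was normalised to the plate median (webcellHTS2, additive, no log transformation), and the mean of two independent replicates is reported.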

Assay [7] has as its system HCT116. Described as above. The note with it: 10 µM; treatment time 24 h; reporter: TCF4/Wnt. The essentials:
as §2

The subject of assay [8] is SW480. The description is as above. The note with it: 10 µM; treatment time 24 h; reporter: 7TFP. The essentials: as §2
In assay [9] the test system is DLD1. Briefly: TCF/Wnt firefly luciferase reporter signal relative to plate median (fraction of plate median); higher = higher Wnt reporter signal. Conditions: 10 µM, treatment time 24 h. The essentials:
as §2

Assay [10] relates to HCT116. The assay is described as above. Conditions: 10 µM; treatment time 24 h; reporter: TCF4/Wnt. The procedure, abridged:
as §2

The test system of assay [11] is SW480. Described as above. The note with it: 10 µM; treatment time 24 h; reporter: 7TFP. The essentials: as §2

As for `C=C(C)[C@@H]1CC[C@]2(C(=O)O)CC[C@]3(C)[C@H](C[C@H]4OC(=O)C[C@@H](O)[C@]5(C)[C@@H]4[C@@]3(C)CC[C@H]5C(=C)C)[C@@H]12` [Chiisanogenin (12)], the figures for the cell viability with DLD1 [1], in the assay on HCT116 [2] and in the assay on SW480 [3] were 0.9945 ± 0.00071, 1.02 ± 0.12 and 0.968 ± 0.023, respectively. Also, the “TCF/Wnt firefly luciferase reporter signal” value was 1.11 ± 0.028 in the assay on DLD1 [4] and 1.12 ± 0.028 with SW480 [5].
Regarding `CN[C@@H]1[C@@H](O[C@H]2O[C@H](CO)[C@@H](N)[C@H](O)[C@H]2O)OC2C[C@@H](N)[C@@H](O[C@H]3[C@H](O)[C@@H](O)[C@H](N)C[C@@H]3N)OC2[C@@H]1O` (stereo partly specified), the results for the cell viability with DLD1 [1], with HCT116 [2] and in the assay on SW480 [3] were 0.893 ± 0.0028, 0.952 ± 0.03 and 0.965 ± 0.037, respectively. For the same compound, the “TCF/Wnt firefly luciferase reporter signal” value in the assay on DLD1 [4] is 1.08 ± 0.028; in the assay with SW480 [5], 0.88 ± 0.11.
For the compound `CC1(C)[C@@H](OC(=O)CCC(=O)O)CC[C@]2(C)[C@H]3C(=O)C=C4[C@@H]5C[C@@](C)(C(=O)O)CC[C@]5(C)CC[C@@]4(C)[C@]3(C)CC[C@@H]12`, the results for the cell viability in the assay with DLD1 [1], in the assay on HCT116 [2] and in the assay on SW480 [3] were 1 ± 0.011, 1.02 ± 0.035 and 1.06 ± 0.014, respectively. Further, the figures for the “TCF/Wnt firefly luciferase reporter signal” value with DLD1 [4] and with SW480 [5] were 1.09 and 1.01, respectively.
Regarding `C#C[C@]1(OC(C)=O)CC[C@H]2[C@@H]3CCC4=CC(=NO)CC[C@@H]4[C@H]3CC[C@@]21CC` (mixture of isomers), the results for the cell viability in the assay with DLD1 [1], in the assay with HCT116 [2] and with SW480 [3] were 1 ± 0.057, 1.025 ± 0.0071 and 0.98 ± 0.025, respectively. The “TCF/Wnt firefly luciferase reporter signal” value in the assay with DLD1 [4] was 1.055 ± 0.0071; in the assay on SW480 [5], 0.97 ± 0.04.
Consider `N#C/C(=C\c1ccc(O)c(O)c1)C(=O)NCc1ccccc1`, for which the cell viability with DLD1 [6] (reporter: 7TFP) is 0.874 ± 0.063; in the assay with DLD1 [6] (reporter: TCF4/Wnt), 0.946 ± 0.031; in the assay on HCT116 [7] it was 1.08 ± 0.028; with SW480 [8], 0.94 ± 0.032. Moreover, the “TCF/Wnt firefly luciferase reporter signal” value in the assay with DLD1 [9] (reporter: 7TFP) stood at 0.656 ± 0.15; in the assay on DLD1 [9] (reporter: TCF4/Wnt), 1.2 ± 0.13; in the assay with HCT116 [10], 1.1 ± 0.021; in the assay with SW480 [11] it was 0.834 ± 0.016.
`CN1C2CCC1CC(OC(=O)C(O)c1ccccc1)C2` (stereo unspecified): the “TCF/Wnt firefly luciferase reporter signal” value with DLD1 [4] worked out at 1.05 ± 0.042; in the assay on SW480 [5], 1.12 ± 0.021.
For `CC(=O)[C@@]1(O)CC[C@H]2[C@@H]3C[C@H](C)C4=CC(=O)C=C[C@]4(C)[C@@]3(F)[C@@H](O)C[C@@]21C`, the values for the cell viability with DLD1 [1], in the assay with HCT116 [2] and in the assay with SW480 [3] were 1.07 ± 0.085, 1.03 and 0.957 ± 0.044, respectively. The results for the “TCF/Wnt firefly luciferase reporter signal” value with DLD1 [4] and in the assay with SW480 [5] were 0.985 ± 0.079 and 0.99 ± 0.057, respectively.
In the same order, the values of `CC(C)C[C@H](NC(=O)[C@@H]1CCCN1)C(=O)N1CCNC(=O)C1=O` [Prolyl-leucyl-diketopiperazine] are 1.02 ± 0.035, 0.993 ± 0.011, 0.984 ± 0.0042, 1.04 ± 0.13 and 1.025 ± 0.0071.
On to `O=C1NC(=O)/C(=C/c2ccc(-c3ccc(F)cc3O)o2)S1`, for which the cell viability in the assay with DLD1 [6] (reporter: 7TFP) amounted to 1.09 ± 0.092; in the assay with DLD1 [6] (reporter: TCF4/Wnt) it was 1.21 ± 0.028; in the assay on HCT116 [7], 1.19 ± 0.092; in the assay on SW480 [8], 1.04 ± 0.14. The “TCF/Wnt firefly luciferase reporter signal” value with DLD1 [9] (reporter: 7TFP) came to 0.905 ± 0.13; with DLD1 [9] (reporter: TCF4/Wnt), 1.34 ± 0.47; with HCT116 [10], 1.7 ± 0.71; with SW480 [11], 1.41 ± 0.35.
In the case of `COc1ccccc1OCCNCC(O)COc1cccc2[nH]c3ccccc3c12` (stereo unspecified), the cell viability was found to be 1.05 ± 0.22 in the assay on DLD1 [1], 1.06 ± 0.078 in the assay on HCT116 [2] and 1.1 in the assay with SW480 [3]. Besides, the “TCF/Wnt firefly luciferase reporter signal” value worked out at 1.21 ± 0.085 in the assay with DLD1 [4] and 1.075 ± 0.0071 with SW480 [5].
Consider `CC[C@H](Nc1ncnc2[nH]cnc12)c1nc2cccc(F)c2c(=O)n1-c1ccccc1`, for which the cell viability is 1.05 ± 0.14 in the assay with DLD1 [6] (reporter: 7TFP), 0.999 ± 0.086 with DLD1 [6] (reporter: TCF4/Wnt), 1.11 ± 0.042 in the assay with HCT116 [7] and 0.996 ± 0.02 in the assay on SW480 [8]. The “TCF/Wnt firefly luciferase reporter signal” value in the assay on DLD1 [9] (reporter: 7TFP) worked out at 0.977 ± 0.089; in the assay with DLD1 [9] (reporter: TCF4/Wnt), 0.788 ± 0.024; with HCT116 [10], 0.777 ± 0.3; in the assay on SW480 [11], 0.751 ± 0.26.
Consider `Cc1cc(NS(=O)(=O)c2ccc(N)cc2)no1`, for which the cell viability in the assay with DLD1 [1] came out at 1.035 ± 0.0071; in the assay on HCT116 [2], 1.15 ± 0.035; in the assay with SW480 [3], 1.01. For the same compound, the “TCF/Wnt firefly luciferase reporter signal” value in the assay on DLD1 [4] worked out at 1.09 ± 0.11; with SW480 [5] it was 0.988 ± 0.032.
In the same order, the values of `CC[C@H]1OC(=O)[C@H](C)[C@@H](O[C@H]2C[C@@](C)(OC)[C@@H](O)[C@H](C)O2)[C@H](C)[C@@H](O[C@@H]2O[C@H](C)C[C@H](N(C)C)[C@H]2O)[C@](C)(O)C[C@@H](C)/C(=N\OCOCCOC)[C@H](C)[C@@H](O)[C@]1(C)O` are 1.03 ± 0.079, 1.12 ± 0.26, 1.12 ± 0.057, 0.907 ± 0.13 and 1.03 ± 0.05.
On to `CC(=O)Oc1c(C)c(C)c2c(c1C)CCC(C)(CCCC(C)CCCC(C)CCCC(C)C)O2` (stereo not drawn) [alpha-TOCHOPHERYL ACETATE], for which the cell viability amounted to 1.06 ± 0.085 in the assay on DLD1 [1], 1.02 ± 0.092 with HCT116 [2] and 1.06 ± 0.014 with SW480 [3]. In addition, the “TCF/Wnt firefly luciferase reporter signal” value in the assay on DLD1 [4] is 1.12 ± 0.18; in the assay with SW480 [5] it was 1.09 ± 0.057.
